Consider 46 compounds from ChEMBL document CHEMBL3988442, “University of Dundee, Small-Polar-MMV Screening Library” (2021).

Screen size: about 66,000 compounds; about 960 (1.5%) showed an effect of 50% or more. This is one part of a sample in which strong results are shown more often than they occur.

The test system of this test is Trypanosoma brucei. As to the kind of experiment: Trypanosoma brucei 72 hour study. Format: functional, organism-based. Also on record: scale not given: in the data most compounds retested in dose-response had high values.

With `Cc1cc(C)c(CNC(=O)NCc2ccc(F)cc2)c(=O)[nH]1`, where the note is “30.3 µM, […]”, the “Percent Effect” value is given as -10.32%. On the same count and under the same terms, the value for `Cc1ccc(-c2cc(-c3c(C)nn(CCO)c3C)c(C#N)c(N)n2)cc1` was 33.48%.

As to `COc1ccc2c(ccn2CCCN)c1.O=C(O)C(=O)O`, the “Percent Effect” value (30 µM, 30.03 µM) was 0.08661%. Consider `O=C(Nc1cnccn1)[C@@H]1CCO[C@@H]2CCN(Cc3ccsc3)C[C@@H]21.O=C(O)C(F)(F)F`, for which, for the setting “30.3 µM, […]”, the “Percent Effect” value is reported as -603.1%.

Consider `CN1CC(C(=O)NCCc2ccn(-c3ccc(F)cc3)n2)CC1=O` (stereo unspecified), for which, where the note is “30.3 µM, […]”, the “Percent Effect” value is recorded as -29.7%. For `COc1ccc(CNC(=O)NCc2c(C)cc(C)[nH]c2=O)cc1`, where the note is “30 µM, 30.03 µM”, the “Percent Effect” value was determined as 50.39%. With `Cl.O=C(NCc1ccccc1)C1=NOC2(CCNC2)C1` (stereo unspecified), the “Percent Effect” value (30 µM, 30.03 µM) is 2.25%. Regarding `Cc1cnn(CCNCc2nc(CNC(=O)c3ccccc3)no2)c1`, for the setting “30.3 µM, […]”, the “Percent Effect” value was 55.13%. The same measure, in the same setting: in the case of `O=C(Cn1ccc2ccccc21)Nc1cc(N2CCCC2)ncn1` it was 1.206%; in that of `CSc1nccc(N2CCC3(CCCN(CCc4ccccc4)C3)C2)n1` (stereo unspecified), 100.6%; in that of `COCC(=O)NCc1cnc(C)nc1-c1cn(C)c2ccc(OC)cc12`, -5.457%. For the compound `Cc1nnc(N2CC[C@@H](OCC3CC3)[C@@H](Cc3ccccc3)C2)s1.O=C(O)C(F)(F)F`, the “Percent Effect” value (30.3 µM, […]) turned out to be 100.5%. Turning to `Cl.O=C(c1cc2c(s1)CCCC2)N1CCc2nc(C3CCCN3)ncc2C1` (stereo unspecified), the “Percent Effect” value (30.3 µM, […]) is 6.632%. Turning to `Cl.c1cnc(Nc2cncc(C3CCCN3)n2)cn1` (stereo unspecified), the “Percent Effect” value (30.3 µM, […]) is 99.3%. Take `CCCc1cc(C(=O)N2C[C@H]3CC=C(C)C[C@H]3C2)ccn1`: the “Percent Effect” value (30.3 µM, […]) was determined as 56.41%. Regarding `CCn1ccnc1C1CCN(Cc2cccc(Cl)c2)CC1`, the “Percent Effect” value (30 µM, 30.03 µM) is on record as -40.4%.

Consider `O=C(O)C(F)(F)F.c1ccc2c(c1)N(CC1CCOC1)CC21CCN(c2cnccn2)CC1` (stereo unspecified), for which the “Percent Effect” value (30.3 µM, […]) was found to be 99.95%. `c1cc(-c2n[nH]c(CNc3nnc(C4CC4)o3)n2)ccn1`: where the note is “30.3 µM, […]”, the “Percent Effect” value was determined as 0.7676%.

Turning to `COc1ccc(NC(=O)c2cnc(N(C)C3CCCCC3)nc2N)cc1`, the “Percent Effect” value (30.3 µM, […]) was determined as 61%. Turning to `CCc1ccc(CN2Cc3nccn3CC(CN3CCOCC3)C2)o1.O=C(O)C(F)(F)F.O=C(O)C(F)(F)F.O=C(O)C(F)(F)F` (stereo unspecified), the “Percent Effect” value (30 µM, 30.03 µM) is recorded as 29.13%. Regarding `CC(C)c1cc(C2CCN(C(=O)Cn3cnc4ccccc43)CC2)[nH]n1`, the “Percent Effect” value (30 µM, 30.03 µM) is -44.45%. Same read-out and setting: the value for `Cn1cc(-c2csc(N3CCSCC3)n2)cn1` was -20.97%; that for `CCN(Cc1ccco1)C(=O)c1cc(OC)c2c(c1)OCCO2` was 34.74%. Same read-out and setting: the value for `COc1ncccc1C(=O)N1CC[C@H]2C[C@@H](c3nccs3)O[C@@H]2C1` was -31.44%. As for `CC(C)(C)NC(=O)NC(=O)CNc1c(F)cccc1N1CCCC1`, the “Percent Effect” value (30 µM, 30.03 µM) is recorded as -52.35%. Take `Cc1nc(Nc2cnccn2)cc(C2CCCN2)n1.Cl` (stereo unspecified): the “Percent Effect” value (30.3 µM, […]) is recorded as -13.8%. Turning to `CNC(=O)[C@@H]1C[C@H]2CN(Cc3ccc(C)s3)C[C@H]2N1C(C)=O.O=C(O)C(F)(F)F.O=C(O)C(F)(F)F`, the “Percent Effect” value (30.3 µM, […]) is on record as -19.68%. As to `CCCS(=O)(=O)N1C[C@@H](c2ccccc2)[C@@]2(CCNC2=O)C1`, the “Percent Effect” value (30.3 µM, […]) was -54.35%. On to `CN1CCCC[C@@H]2[C@H]1[C@@H](c1ccccc1)CCN2C(=O)c1cccnc1`, for which the “Percent Effect” value (30.3 µM, […]) came out at -28.46%. The same measure, in the same setting: the value for `Cc1nn(C)c2cnn(CC(=O)NCc3ccccc3F)c12` was -20.3%; that for `CCNc1nc(-c2cccnc2)c(-c2ccnc(NS(C)(=O)=O)n2)s1` was 1.048%; that for `Cl.O=c1c2sccc2nc2n1CCN(Cc1ccc(F)c(F)c1)CC2` was 15.73%. In the case of `Cc1ccccc1CNC(=O)Cn1ncc2c1c(C)nn2C`, the “Percent Effect” value (30.3 µM, […]) is on record as -7.192%. For the compound `CS(=O)(=O)NCCCNC(=O)c1cnc(-c2ccsc2)s1`, for the setting “30 µM, 30.03 µM”, the “Percent Effect” value is listed as -7.977%. The same measure, in the same setting: in the case of `CCC(C)N(Cc1ccsc1)C(=O)c1ccc2[nH]nnc2c1` (stereo unspecified) it was 2.149%.

As for `CC(C)(N)C(=O)N1CCCC(C(=O)c2ccc(C(C)(C)C)cc2)C1` (stereo unspecified), the “Percent Effect” value (30.3 µM, […]) is on record as 89.7%. Same read-out and setting: the value for `CC(=O)N1CCC(NC(=O)Cc2csc(C(C)(C)C)n2)CC1` was -5.92%; that for `O=C(C1CCCC1)N1CCC2(CC1)COCCN2CC1CC1.O=C(O)C(F)(F)F` was -13.33%. Consider `CCN1CCC2(CC1)CC(NCc1ccncc1)c1ccccc1O2.O=C(O)C(F)(F)F.O=C(O)C(F)(F)F.O=C(O)C(F)(F)F` (stereo unspecified), for which the “Percent Effect” value (30 µM, 30.03 µM) is on record as 1.43%. For the compound `O=C(CN1CCC(c2ccnn2CCO)CC1)NCc1ccco1`, where the note is “10 µM”, the “Percent Effect” value is given as -47.08%. For the compound `O=C(O)C(F)(F)F.O=C(c1ccno1)N1CC[C@@H]2O[C@H](COCCN3CCCC3)CC[C@@H]21`, the “Percent Effect” value (30 µM, 30.03 µM) was 39.45%.

Regarding `CCCN(Cc1ccccn1)Cc1ccccc1OC`, under “30.3 µM, […]”, the “Percent Effect” value is recorded as -7.297%. On the same count and under the same terms, the value for `CCCN(Cc1cnc2ccccc2n1)Cc1ccccc1OC` was 99.59%; that for `CCCN(Cc1nc2ccccc2[nH]1)Cc1ccccc1OC` was 15.38%. Consider `Cc1cccc(CN2CCn3cc(Cn4cccn4)nc3C2)n1.O=C(O)C(F)(F)F.O=C(O)C(F)(F)F.O=C(O)C(F)(F)F`, for which the “Percent Effect” value (30 µM, 30.03 µM) is -12.32%. As for `O=C(O)C(F)(F)F.O=C(c1cnccn1)N1CCOC2(CCCN(c3ncccc3F)C2)C1` (stereo unspecified), the “Percent Effect” value (30.3 µM, […]) is reported as -33.25%.
